In PubChem BioAssay AID1159580 (chemical genetic matrix, 2015):
Where “and” joins values, the source holds several entries; their conditions need not be identical. Equal values may be shown once. Screen size: about 5,500 compounds; about 2,000 (36%) were called active. Another 18% or so got no clear call; they are omitted. No stated cut-off is given here; in the data, active means normalized growth mostly below about 0.91 (no sharp cut-off); inconclusive means no clear call, values can overlap the other calls; inactive means mostly above about 0.92. The list shows a part of the results.

Assay: chemical genetic growth profiling, strain panel (AID 1159580);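 further: tested at 20 µM; growth read once vehicle control cultures reached saturation at 30 °C; 1 = growth at the plate median or of vehicle wells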
Conditions: S. cerevisiae deletion strains, growth OD

Measured: normalized growth

CC(C)CC(N(C)C)C1(c2ccc(Cl)cc2)CCC1 (stereo unspecified)
inactive: locus YAL013W, strain DEP1, stronger effect = lower value 1 | locus YAL021C, strain ccr4, stronger effect = lower value 0.987 | locus YAL026C, strain drs2, stronger effect = lower value 1.01 | locus YAL030W, strain snc1, stronger effect = lower value 1.01 | locus YBL061C, strain skt5, stronger effect = lower value 1 | locus YBR009C, strain hhf1, stronger effect = lower value 1 | locus YBR021W, strain FUR4, stronger effect = lower value 0.952 | locus YBR023C, strain chs3, stronger effect = lower value 1.01 | locus YBR171W, strain sec66, stronger effect = lower value 1.01 | locus YBR229C, strain ROT2, stronger effect = lower value 0.999 | locus YBR231C, strain swc5, stronger effect = lower value 1.02 | locus YBR279W, strain paf1, stronger effect = lower value 1.01 | locus YCL011C, strain gbp2, stronger effect = lower value 0.999 | locus YCL016C, strain dcc1, stronger effect = lower value 0.994 | locus YCL029C, strain bik1, stronger effect = lower value 1.02 | locus YCL069W, strain vba3, stronger effect = lower value 1 | locus YCR088W, strain abp1, stronger effect = lower value 1.02 | locus YDL005C, strain med2, stronger effect = lower value 1.01 | locus YDL035C, strain GPR1, stronger effect = lower value 1.02 | locus YDL040C, strain nat1, stronger effect = lower value 0.999 | locus YDL074C, strain BRE1, stronger effect = lower value 1 | locus YDL101C, strain DUN1, stronger effect = lower value 1 | locus YDL134C, strain PPH21, stronger effect = lower value 1.01 | locus YDL185W, strain tfp1, stronger effect = lower value 1.01 | locus YDL192W, strain arf1, stronger effect = lower value 1.02 | locus YDR001C, strain nth1, stronger effect = lower value 0.994 | locus YDR069C, strain doa4, stronger effect = lower value 1.03 | locus YDR101C, strain arx1, stronger effect = lower value 1.01 | locus YDR137W, strain rgp1, stronger effect = lower value 1.12 | locus YDR150W, strain NUM1, stronger effect = lower value 1.01 | locus YDR159W, strain sac3, stronger effect = lower value 0.994 | locus YDR162C, strain NBP2, stronger effect = lower value 0.99 | locus YDR195W, strain ref2 1.04 | locus YDR297W, strain sur2, stronger effect = lower value 1.01 | locus YDR318W, strain mcm21, stronger effect = lower value 1.02 | locus YDR334W, strain swr1, stronger effect = lower value 1.01 | locus YDR335W, strain msn5, stronger effect = lower value 1 | locus YDR388W, stronger effect = lower value 1.02 | locus YDR392W, strain spt3, stronger effect = lower value 0.976 | locus YDR502C, strain sam2, stronger effect = lower value 1.01 | locus YEL003W, strain gim4, stronger effect = lower value 1 | locus YEL037C, strain rad23, stronger effect = lower value 1.01 | locus YEL061C, strain CIN8 (second series), stronger effect = lower value 1 | locus YEL061C, strain CIN8, stronger effect = lower value 0.993 | locus YER015W, strain faa2, stronger effect = lower value 0.982 | locus YER016W, strain bim1, stronger effect = lower value 1 | locus YER110C, stronger effect = lower value 1.01 | locus YER111C, strain swi4, stronger effect = lower value 1.01 | locus YER155C, strain BEM2 (second series), stronger effect = lower value 1.03 | locus YER155C, strain BEM2, stronger effect = lower value 0.969 | locus YER167W, strain BCK2, stronger effect = lower value 0.983 | locus YFR010W, strain ubp6, stronger effect = lower value 1.02 | locus YGL078C, strain dbp3, stronger effect = lower value 1 | locus YGL086W, strain mad1, stronger effect = lower value 1.01 | locus YGL167C, strain pmr1, stronger effect = lower value 0.997 | locus YGL173C, strain kem1, stronger effect = lower value 1 | locus YGL227W, strain vid30, stronger effect = lower value 1.01 | locus YGL240W, strain doc1, stronger effect = lower value 1.03 | locus YGL248W, strain PDE1, stronger effect = lower value 0.999 | locus YGL253W, strain hxk2, stronger effect = lower value 1 | locus YGR078C, strain PAC10, stronger effect = lower value 1.01 | locus YGR135W, strain pre9, stronger effect = lower value 1.02 | locus YGR229C, strain SMI1, stronger effect = lower value 0.986 | locus YGR252W, strain gcn5, stronger effect = lower value 1.03 | locus YHR013C, strain ard1, stronger effect = lower value 1.02 | locus YHR027C, strain rpn1, stronger effect = lower value 1 | locus YHR030C, strain SLT2, stronger effect = lower value 1.01 and 1.02 | locus YHR079C, strain IRE1 (second series), stronger effect = lower value 1.01 | locus YHR079C, strain IRE1, stronger effect = lower value 1.01 | locus YHR094C, strain hxt1, stronger effect = lower value 1.01 | locus YHR129C, strain ARP1, stronger effect = lower value 1 | locus YHR142W, strain chs7, stronger effect = lower value 1 | locus YHR200W, strain rpn10, stronger effect = lower value 1.02 | locus YIL066C, strain RNR3, stronger effect = lower value 0.997 | locus YIL073C, strain SPO22, stronger effect = lower value 1.02 | locus YIL125W, strain kgd1, stronger effect = lower value 1 | locus YIR030C, strain dcg1, stronger effect = lower value 1.01 | locus YJL092W, strain hpr5, stronger effect = lower value 1 | locus YJL095W, strain BCK1 (second series), stronger effect = lower value 1 | locus YJL095W, strain BCK1, stronger effect = lower value 1.01 and 0.998 | locus YJL115W, strain asf1, stronger effect = lower value 1.02 | locus YJL129C, strain trk1, stronger effect = lower value 1.03 | locus YJL134W, strain LCB3, stronger effect = lower value 1 | locus YJL154C, strain vps35, stronger effect = lower value 1.01 | locus YJL164C, strain tpk1, stronger effect = lower value 0.995 | locus YJL166W, strain qcr8, stronger effect = lower value 1.02 | locus YJL168C, strain set2, stronger effect = lower value 1.01 | locus YJL187C, strain SWE1 (second series), stronger effect = lower value 1.01 | locus YJL187C, strain SWE1, stronger effect = lower value 1.01 | locus YJR043C, strain POL32, stronger effect = lower value 0.999 | locus YJR066W, strain TOR1, stronger effect = lower value 0.961
